POLB inh: blocks human DNA polymerase beta activity. P06746. Potency, µM (titrated, usually from 114 µM), without a hit: at the top dose activity change, negative = inhibition, hits mostly inhibitors. AID 485314. actives 1.3% (n = 340,000). Pol beta primer extension/strand displacement, fluorescence kinetic; also: % is scaled to controls: 0 for no effect and ±100 for the full control effect
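Homogeneous kinetic assay of primer extension and strand displacement by 10 nM Pol beta, preincubated 15 min at room temperature with compound before 50 nM substrate (final) was added. Read at 0 and 10 min; four-parameter Hill fit.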
Pol iota inh: blocks human DNA polymerase iota activity | Pol iota fluorescent replication assay, 10 min | Potency, µM (titrated, usually from 115 µM), without a hit: at the highest dose activity, negative = inhibition, usual class: inhibitors | actives 1% (n = 390,000) | AID 588590
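Pol iota at 10 nM preincubated 15 min with compounds at room temperature; reaction started with fluorescent substrate, 50 nM final. Fluorescence read kinetically at 0 and 10 min; buffer-only wells as negative control.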
FEN1 inh: human FEN1 inhibition; P39748; Recombinant FEN1 flap cleavage, fluorescence, 15 min; Potency, µM (highest dose often 114 µM), for inactives: at the top dose activity change, negative = inhibition, hits mostly inhibitors; actives 0.35% (n = 390,000); AID 588795; also: % is scaled to controls: 0 for no effect and ±100 for the full control effect; nearly all actives have a fitted effect of over 65% in size
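Read-out was taken twice, immediately and after 15 min, following addition of 50 nM substrate to 10 nM FEN1 that had sat with test compound for 15 min at room temperature. Curves came from a four-parameter Hill model.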
Pol eta inh-1: DNA polymerase eta (human) inhibition; Q9Y253; recombinant Pol eta, fluorescent DNA replication assay; Potency, µM (top dose mostly 114 µM), inactives show at the highest dose activity change, negative = inhibition, actives largely listed as inhibitors; actives 1.2% (n = 390,000); also: % is scaled to controls: 0 for no effect and ±100 for the full control effect
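Pol eta at 10 nM preincubated with compounds 15 min at room temperature; reaction started with fluorescent substrate (50 nM final) and read kinetically at 0 and 10 min.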
WRN inhibitor: inhibitors of human WRN helicase. Q14191. WRN helicase unwinding, fluorescent forked duplex, kinetic. Potency, µM (series often up to 114 µM), for inactives: at the highest dose activity change, negative = inhibition, usual class: inhibitors. actives 0.46% (n = 360,000). AID 651768; also: % is scaled to controls: 0 for no effect and ±100 for the full control effect; nearly all actives have a fitted effect of over 55% in size
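Enzyme (20 nM final) and test compound sit together 15 min at room temperature before substrate addition. Substrate is a single-forked duplex oligonucleotide (100 nM) labelled with fluorophore and quencher, with 2 mM ATP; helicase unwinding raises red fluorescence, read kinetically.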
Pol kappa inh-1: DNA polymerase kappa (human) inhibition; purified Pol kappa, fluorescent DNA synthesis assay, 10 min; actives 0.53% (n = 400,000); Q9UBT6; Potency, µM (doses to about 107 µM), for inactives: top-dose activity, negative = inhibition, usual class: inhibitors; AID 588579; also: % is scaled to controls: 0 for no effect and ±100 for the full control effect
Target sequence (Q9UBT6 whole entry, looked up): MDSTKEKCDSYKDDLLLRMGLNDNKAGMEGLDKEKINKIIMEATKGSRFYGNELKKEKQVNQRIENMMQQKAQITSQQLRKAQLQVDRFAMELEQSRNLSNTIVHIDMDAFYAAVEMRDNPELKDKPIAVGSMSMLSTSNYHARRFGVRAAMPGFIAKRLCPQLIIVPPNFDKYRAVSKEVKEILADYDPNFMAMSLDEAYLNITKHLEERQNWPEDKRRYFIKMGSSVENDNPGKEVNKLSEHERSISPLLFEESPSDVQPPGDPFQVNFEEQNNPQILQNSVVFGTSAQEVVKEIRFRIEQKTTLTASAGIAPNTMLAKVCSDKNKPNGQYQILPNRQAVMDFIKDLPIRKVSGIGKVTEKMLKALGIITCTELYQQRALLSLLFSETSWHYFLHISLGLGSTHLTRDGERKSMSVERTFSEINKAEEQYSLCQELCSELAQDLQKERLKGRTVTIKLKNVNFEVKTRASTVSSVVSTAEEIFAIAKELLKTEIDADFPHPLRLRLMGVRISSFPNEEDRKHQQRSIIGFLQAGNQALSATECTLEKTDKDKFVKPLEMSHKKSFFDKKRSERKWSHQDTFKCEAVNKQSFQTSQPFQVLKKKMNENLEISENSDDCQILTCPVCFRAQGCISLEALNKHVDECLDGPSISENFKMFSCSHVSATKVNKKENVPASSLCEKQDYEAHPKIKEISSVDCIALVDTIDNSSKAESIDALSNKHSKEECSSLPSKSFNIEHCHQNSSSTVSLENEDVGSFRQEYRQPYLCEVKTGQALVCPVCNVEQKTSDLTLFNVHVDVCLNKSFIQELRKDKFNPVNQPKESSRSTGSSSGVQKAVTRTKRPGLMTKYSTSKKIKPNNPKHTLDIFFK
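50 nM final substrate added after 15 min RT preincubation of 10 nM Pol kappa with compound; fluorescence read at 0 and 10 min.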
POLI cherry-pick: Inhibitors of human DNA polymerase iota, confirmation. actives 77% (n = 1,500). AID 720496. Potency, µM, most hits filed as inhibitors. Pol iota primer extension, TAMRA/BHQ fluorescence. shares compounds with Pol kappa inh-1
Pol kappa inh-2: Pol kappa (human) inhibition, cherry-pick confirmation | shares compounds with Pol eta inh-1 | purified Pol-kappa, fluorescent strand-displacement substrate | Potency, µM, hits mostly inhibitors | actives 76% (n = 920) | AID 720501
Pol eta inh-2: confirmation of human DNA polymerase eta inhibitors. Pol eta primer extension, TAMRA/BHQ fluorescence, 10 min. actives 64% (n = 2,600). shares compounds with Pol eta inh-1. Potency, µM, actives largely listed as inhibitors
Numbers without * were called inactive; u = inconclusive; x = no result shown; [ ] = another dose, or the depositor's remark. An excerpt weighted towards active compounds, which were near 2.4% of everything screened. Calls follow the shape of the dose curve; as a rule, active = well fitted curve in the direction sought with a large enough effect; inconclusive = small, poorly fitted or top-dose-only effect, or another doubt; inactive = no such curve, though single readings can be large; an effect the other way counts as inactive or inconclusive. Potency is read from the fitted curve at half-maximal effect.

SMILES	POLB inh	Pol iota inh	FEN1 inh	Pol eta inh-1	WRN inhibitor	Pol kappa inh-1	POLI cherry-pick	Pol eta inh-2	others
O=c1/c(=C\c2cccn2-c2ccccc2)sc2nc3ccccc3n12	9%	19%	0%	5%	7%[57.1 µM]	-1%	x	x
O=C1C2C(C(=O)N1/N=C/c1cc([N+](=O)[O-])c(O)cc1O)C1C=CC2C12CC2 (centres undefined)	11µM*	20µM*	-32%	10µM*	u	50µM*	42*	30*
O=c1nc2s/c(=C\c3ccco3)c(=O)n2nc1Cc1ccc(F)cc1	2.8µM*	10µM*	u	7.1µM*	50µM*	20µM*	38*	30*
CCN(CC)C(=O)CC(c1cc(OC)c(OC)c(OC)c1)c1c(OC)cc(OC)c2c(-c3ccccc3)cc(=O)oc12 (centres undefined)	40µM*	71µM*	-29%	40µM*	-11%[11.6 µM]	79µM*	24*	60*
COc1ccc(C2=NC(c3ccncc3)=Nc3ccc(OC)cc3N2)cc1	31%	-14%	-18%	-8%	x	-8%	x	x
CSc1nsc(/C=C/Nc2ccc(C(=O)O)cc2)c1C#N	32µM*	56%	-7%	28µM*	-6%	-9%[60.1 µM]	75*	43*
Cc1cccc(OCCSc2nc3ccc(NC(=O)COc4ccccc4F)cc3s2)c1	-24%	6%	-10%	-21%	x	-16%	x	x
O=C(Nc1ccc(-c2nc3ncccc3o2)cc1)c1ccc(Br)o1	-3%	13%	-1%	u	0%[57.1 µM]	1%	x	x
Cc1ccc(-c2nn(C)c(=O)c3ccccc23)cc1S(=O)(=O)NCCN1CCOCC1	3%	u	12%	u	-15%	-4%	x	x
NC1=C(Cl)C(=O)c2ccc(S(N)(=O)=O)cc2C1=O	x	4µM*	0%	10µM*	u	-19%	75*	38*
CC1=NN(c2ccc(S(=O)(=O)O)cc2Cl)C(=O)C1	-3%	u	9%	u	-14%	-14%	x	x
Cc1ccc(NC(=O)CN(C)C(=O)c2cc(-c3ccco3)nc3ccccc23)cc1	x	18µM*	-19%	20µM*	71µM*	50µM*	42*	60*
CC(=O)c1ccc(NC(=O)CN2C(=O)CCc3cc(S(=O)(=O)N4CCC(C)CC4)ccc32)cc1	35µM*	u	-7%	25µM*	x	-10%[60.1 µM]	53*	38*	Pol kappa inh-2=u
CN(N=O)C(=O)N[C@H]1C(O)OC(CO)[C@@H](O)[C@H]1O (some centres undefined)	x	x	x	x	x	-12%[19.4 µM]	x	x
Cc1cccc(NC(=O)CNC(=O)c2cccc(-n3cccc3)c2)c1C	x	7.9µM*	u	3.2µM*	u	32µM*	9.5*	9.5*
CC1CCCCC1NC(=O)COC(=O)c1c2c(nc3ccccc13)/C(=C\c1ccco1)CC2 (centres undefined)	x	3.2µM*	50µM*	10µM*	u	22µM*	60*	34*	Pol kappa inh-2=21*
Cc1ccc(NC(=O)CN2C(=O)N/C(=C/c3ccc(N4CCOCC4)cc3)C2=O)cc1	-7%	39%	-7%	-15%	-29%[57.1 µM]	-3%	x	x
